Laboratory results from PubChem BioAssay AID743449 (Broad Institute, 2014).
The whole screen tested about 9,900 compounds, of which about 90 (0.9%) were called active. Not shown: some 2% with an inconclusive outcome. Shown is part of a subset that was picked to be rich in actives. Unmarked numbers belong to inactive results.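 How the source made its calls: active means mean normalized replicate activity at least 50 and at least half of replicates each reaching 50; inconclusive means only one of the two criteria met; inactive means neither criterion met.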

Assay: YAP1 pathway inhibitors via CTGF transcript, primary screen, DLD1 colon cancer cells, RT-qPCR, single point (AID 743449);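 further: 0% = neutral control wells and 100% = dasatinib control wells; higher means stronger suppression of CTGF expression like dasatinib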
Settings: DLD1 CTGF mRNA qPCR, 24 h; at 12.5 µM; active compounds read high

Structure (SMILES) | inhibition
CC(C)NC(=O)N[C@H]1CC[C@H](CC(=O)NCCCN(C)C)O[C@@H]1CO | 12%
Cc1ccc(S(=O)(=O)Nc2ccc3c(c2)CC(=O)N([C@@H](C)CO)C[C@H](C)[C@@H](CN(C)S(=O)(=O)c2ccccc2)O3)cc1 | -31.9%
OC[C@@H]1[C@H](c2ccc(C#Cc3ccccc3F)cc2)[C@@H]2CN(CC3CCOCC3)CCCCN12 | -33.6%
COc1ccc(NC(=O)N2CCCCN3[C@H](CO)[C@H](c4ccc(-c5ccccc5F)cc4)[C@H]3C2)cc1 | -50.7%
C/C=C/c1cccc(-c2nc(C(=O)Nc3nccs3)cc3c2[C@@H](CCO)N(C(=O)NC(C)C)C3)c1 | 59.6% (active)
CO[C@H](CN(C)S(=O)(=O)c1ccc(C)cc1)[C@H](C)CN([C@H](C)CO)S(=O)(=O)c1cccc(Cl)c1 | 16.6%
O=C(CC1CC1)N1CC(=O)N2[C@H](CO)[C@@H](c3ccc(C#Cc4cccc(F)c4)cc3)[C@H]2C1 | 50.5% (active)
COc1ccc2c3c([nH]c2c1)[C@H](CO)NCC31CCN(C(=O)Cc2cccnc2)CC1 | 51% (active)
O=C([C@H]1[C@H](CO)[C@H]2Cn3c(ccc(-c4ccc(F)cc4)c3=O)[C@H]2N1Cc1cocn1)N1CCCCC1 | 53.6% (active)
CO[C@H]1CC[C@@H]2CCOc3ccc(C#N)cc3C(=O)N(C)C[C@@H](c3ccccc3)CC(=O)N(C)C[C@@H]1O2 | -39.9%
C[C@H]1CN([C@@H](C)CO)C(=O)Cc2cc(NC(=O)C3CCCCC3)ccc2O[C@H]1CN(C)Cc1ccc(Cl)c(Cl)c1 | 35.6%
C[C@H](CO)N1C[C@H](C)[C@H](CN(C)C(=O)Nc2ccc3c(c2)OCO3)Oc2c(NC(=O)c3nc4ccccc4s3)cccc2C1=O | 14.1%
C[C@@H]1CN([C@H](C)CO)C(=O)c2ccccc2-c2ccccc2CO[C@H]1CN(C)C(=O)[C@@H]1CCCN1C | 3.47%
CCC(=O)N1C[C@H](C)[C@@H](OC)CN(C)C(=O)c2cc(NC(=O)Nc3ccc(Cl)cc3)ccc2OC[C@@H]1C | 59.6% (active)
COCc1cn(CC[C@@H]2CC[C@@H](NC(=O)Nc3c(C)noc3C)[C@@H](CO)O2)nn1 | 4.39%
C[C@H](CO)N1C[C@H](C)[C@H](CN(C)Cc2ccc3c(c2)OCCN3C)OCc2ccccc2-c2ccccc2C1=O | -137%
O=C(C[C@@H]1C=C[C@@H](NC(=O)c2ccncc2)[C@H](CO)O1)NCC1CC1 | 15.8%
C[C@H](CO)N1C[C@H](C)[C@H](CN(C)C(=O)Nc2ccc(-c3cccs3)cc2)OCc2cnnn2CCCC1=O | 13.8%
C[C@@H]1CN([C@@H](C)CO)S(=O)(=O)c2ccc(C#Cc3cccc(F)c3)cc2O[C@@H]1CN(C)S(=O)(=O)c1cn(C)cn1 | 40.9%
O=C(Nc1ccc2c(c1)[C@@H]1C[C@@H](CC(=O)N3CCc4ccccc4C3)O[C@H](CO)[C@@H]1O2)c1ccc2c(c1)OCO2 | 21.2%
C[C@@H]1CN([C@H](C)CO)C(=O)c2ccccc2-c2ccccc2CO[C@@H]1CN(C)Cc1ccc2c(c1)OCCN2C | 68.3% (active)

Structure (SMILES) | inhibition
O=C(c1cccc(F)c1)N1CCCCN2[C@H](CO)[C@H](c3ccc(C#CC4(O)CCCC4)cc3)[C@@H]2C1 | 58.8% (active)
C[C@H]1CN([C@@H](C)CO)C(=O)c2ccccc2-c2ccccc2CO[C@H]1CN(C)Cc1ccccc1C(F)(F)F | 12.5%
C[C@@H]1CN([C@@H](C)CO)C(=O)c2c(c3ccccc3n2C)-c2ccccc2CO[C@H]1CN(C)S(=O)(=O)c1ccc([N+](=O)[O-])cc1 | 7.85%
CCS(=O)(=O)Nc1ccc2c(c1)C(=O)N(C)[C@H]1CC[C@H](CC(=O)NCc3ccc(OC)cc3)O[C@@H]1CO2 | -27.1%
Cc1cc(C(=O)Nc2ccc3c(c2)C(=O)N(C)[C@@H]2CC[C@@H](CC(=O)O)O[C@H]2CO3)no1 | 8.49%
C[C@H]1CN([C@@H](C)CO)C(=O)c2ccccc2-c2ccccc2CO[C@@H]1CN(C)C(=O)[C@H](Cc1ccccc1)N(C)C | -17.8%
O=C1C[C@H](c2ccccc2)C(=O)N[C@H](c2ccccc2)C/C=C\C[C@H](c2ccccc2)N1 | -5.88%
C[C@@H]1CN([C@H](C)CO)C(=O)Cc2cc(NS(=O)(=O)c3cccs3)ccc2O[C@@H]1CN(C)CC1CCCCC1 | 1.75%
CS(=O)(=O)N1CC(=O)N2[C@H](CO)[C@@H](c3ccc(C#Cc4ccc(F)cc4)cc3)[C@H]2C1 | 43.4%
CO[C@@H]1CN(C)C(=O)c2cc(NS(=O)(=O)c3ccccc3C)ccc2OC[C@@H](C)N(S(=O)(=O)c2ccccc2)C[C@H]1C | 75.2% (active)
COc1ccc(S(=O)(=O)Nc2ccc3c(c2)C(=O)N([C@H](C)CO)C[C@H](C)[C@@H](CN(C)S(=O)(=O)c2ccc(Cl)cc2)OCCCC[C@H](C)O3)cc1 | -8.83%
O=C(C[C@@H]1CC[C@@H]2[C@H](COC[C@@H](O)CN2C(=O)c2cnccn2)O1)N1CCN(c2ccccc2)CC1 | -2.5%
O=S(=O)(c1ccccc1)N1CCCCN2[C@H](CO)[C@H](c3ccc(C#CC4CCCC4)cc3)[C@H]2C1 | -84.2%
COc1ccccc1-c1ccc2c(c1)[C@@H]1[C@@H](CCN1S(=O)(=O)c1ccc(C)cc1)[C@H](CO)N2 | 37.4%
COCC(=O)N1CC(=O)N2[C@H](CO)[C@H](c3ccc(C#CC4CC4)cc3)[C@@H]2C1 | -14.5%
COc1ccc(NC(=O)N(C)C[C@@H]2Oc3c(NC(=O)CCCCCC(=O)Nc4ccccc4N)cccc3C(=O)N([C@@H](C)CO)C[C@H]2C)cc1 | 1.84%
N#C[C@@H]1[C@H](c2ccc(-c3cccc(F)c3)cc2)[C@@H](CO)N1C(=O)CN1CCOCC1 | 0.153%
CC(C)c1cccc(NC(=O)C[C@H]2CC[C@H]3[C@@H](COc4ccc(NC(=O)NCc5ccccc5)cc4C(=O)N3C)O2)c1 | 22.2%
O=C(CC1CC1)N1CC(=O)N2[C@H](C1)[C@H](c1ccc(C#Cc3cccc(F)c3)cc1)[C@@H]2CO | 23.8%
CCCC#Cc1ccc([C@@H]2[C@H]3CN(S(=O)(=O)c4ccccc4C)CC(=O)N3[C@H]2CO)cc1 | 26.1%
CCS(=O)(=O)Nc1ccc2c(c1)C(=O)N(C)C[C@H](OC)[C@H](C)CN(C(=O)c1ccc3c(c1)OCO3)[C@@H](C)CO2 | -9.16%

Structure (SMILES) | inhibition
CC(C)[C@@H]1CC=CC[C@H](C)Oc2ccccc2C(=O)N(C)[C@@H](Cc2ccccc2)C(=O)N1 (mixture of isomers) | 15.6%
CC(C)(C)S(=O)N1Cc2cc(C(=O)NCc3ccc4c(c3)OCO4)nc(-c3cccc(-c4cccc(F)c4)c3)c2[C@@H]1CCO (stereo partly drawn) | 55.2% (active)
CCCC(=O)N1CCC2(CC1)CN[C@@H](CO)c1[nH]c3cc(OC)ccc3c12 | -5.58%
CCS(=O)(=O)Nc1ccc2c(c1)C(=O)N(C)[C@H]1CC[C@H](CC(=O)N3CCN(C)CC3)O[C@H]1CO2 | 51.4% (active)
C[C@H](CO)N1C[C@H](C)[C@@H](CN(C)S(C)(=O)=O)Oc2ncc(-c3ccc(F)cc3)cc2C1=O | 15.8%
CCc1nc(N2[C@H](CO)[C@@H](c3ccccc3-c3ccc(F)cc3)[C@@H]2C#N)sc1C | 55.4% (active)
Cc1cccc(-c2ccc([C@H]3[C@@H](CO)N4CCCCN(S(=O)(=O)c5ccccc5F)C[C@@H]34)cc2)c1 | -8.63%
C[C@@H]1CN([C@@H](C)CO)C(=O)c2cccc(NS(=O)(=O)c3ccc(F)cc3)c2O[C@@H]1CN(C)Cc1ccc(Cl)c(Cl)c1 | -11.4%
O=C(Nc1ccccc1)[C@H]1[C@H](CO)[C@H]2Cn3c(cccc3=O)[C@@H]1N2C(=O)c1ccc(F)cc1 | 11.4%
COc1cccc(C#Cc2ccc3c(c2)O[C@@H](CN(C)C(=O)CN2CCOCC2)[C@@H](C)CN([C@@H](C)CO)S3(=O)=O)c1 | 50.7% (active)
COc1ccc2c3c(n(C)c2c1)[C@@H](CO)N(C(C)=O)CC31CN(S(=O)(=O)c2ccccc2)C1 | 1.07%
COc1cccc(NC(=O)N2C[C@H](O)COC[C@H]3O[C@H](CC(=O)N(C)C)CC[C@@H]32)c1 | -3.69%
CO[C@@H](CN(C)S(=O)(=O)c1ccc(C)cc1)[C@@H](C)CN([C@H](C)CO)S(=O)(=O)c1cccc(Cl)c1 | 74.7% (active)
C/C=C/c1ccc2c(c1)[C@@H]1[C@@H](CCN1S(=O)(=O)c1ccccc1OC)[C@H](CO)N2C | -5.93%
C[C@H]1CN([C@@H](C)CO)C(=O)c2c(c3ccccc3n2C)-c2ccccc2CO[C@@H]1CN(C)S(=O)(=O)c1ccc([N+](=O)[O-])cc1 | 23.9%
CO[C@@H]1CC[C@H]2CCOc3ccc(C#N)cc3C(=O)N(C)C[C@@H](c3ccccc3)CC(=O)N(C)C[C@@H]1O2 | -20.2%
C/C=C/c1cccc(-c2nc(C(=O)N3CCCCC3)cc3c2[C@@H](CCO)N(C(=O)NC(C)C)C3)c1 | -19.7%
O=C(CC1CC1)N1CC(=O)N2[C@H](CO)[C@@H](c3ccc(/C=C/c4ccccc4)cc3)[C@@H]2C1 | 24.1%
COCC(=O)N1CC[C@@H]2[C@H](CO)Nc3ccc(C#Cc4ccc(F)cc4)cc3[C@@H]21 | 51.2% (active)
COc1ccccc1NC(=O)N1CCCCN2[C@H](CO)[C@H](c3ccc(-c4cccc(C#N)c4)cc3)[C@H]2C1 | 19.1%
